Bioassay records as filed in PubChem.
Shown are actives, neighbours in structure and some others; about 9% of the full set was active somewhere.
PLK1 PBD block: PLK1 (human) polo-box domain binding inhibition | P53350 | Plk1 PBD binding of FITC phosphopeptide, fluorescence polarization | Potency, µM, most hits filed as inhibitors | actives 2.8% (n = 360,000) | AID 720504; further: series mostly up to about 57 µM; nearly all actives have a fitted effect of over 65% in size
G9a inh: G9a (human) methyltransferase inhibition. Q96KQ7. G9a H3K9 monomethylation, AlphaScreen, 2 h. Potency, µM (series often up to 102 µM), most hits filed as inhibitors. actives 8.8% (n = 350,000); further: nearly all actives have a fitted effect of over 75% in size
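Step 1: enzyme (final 20 nM) with compound, 15 min RT. Step 2: substrate peptide 500 nM and SAM 20 uM, 2 h RT. Step 3: anti-H3K9me1 antibody and AlphaScreen beads, 10 min, then plate read.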
BAZ2B block: BAZ2B (human) inhibition | AlphaScreen BAZ2B-H3K14Ac peptide displacement | actives 4.4% (n = 360,000) | AID 504333 | Q9UIF8 | Potency, µM (series often up to 114 µM), usual class: inhibitors; further: nearly all actives have a fitted effect of over 60% in size
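AlphaScreen luminescence quantifies BAZ2B engagement of H3K14Ac peptide; the protein and biotinylated peptide are both at 50 nM final, buffer PBS pH 7.4 with 0.01% Tween-20, all steps at room temperature.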
JMJD2A Tudor inh: inhibitors of human JMJD2A Tudor domain; O75164; AID 504339; AlphaScreen JMJD2A-Tudor / H3K4me3 peptide binding; Potency, µM (highest dose often 114 µM), hits mostly inhibitors; actives 4.4% (n = 390,000); further: nearly all actives have a fitted effect of over 50% in size
HP1b binding inh: inhibitors of HP1-beta chromodomain binding to methylated histone tails | AlphaScreen HP1-beta / biotin-H3K9me3 peptide binding | Potency, µM (highest dose often 114 µM), hits mostly inhibitors | actives 0.56% (n = 390,000) | AID 540317; further: nearly all actives have a fitted effect of over 70% in size
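AlphaScreen: HP1-beta (50 nM) preformed 30 min with biotin-H3(1-18)K9me3 peptide (50 nM) in PBS pH 7.4, 0.01% Tween-20. Compound added for 30 min at RT, then streptavidin donor/nickel chelate acceptor beads (10 ug/mL) for 30 min.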
ALOX12 inh: inhibitors of human 12S-lipoxygenase ALOX12; Potency, µM (series often up to 108 µM), most hits filed as inhibitors; purified 12hLO, xylenol orange hydroperoxide absorbance; P18054; actives 1.1% (n = 580,000); AID 1671190
Target sequence (P18054 whole entry, looked up): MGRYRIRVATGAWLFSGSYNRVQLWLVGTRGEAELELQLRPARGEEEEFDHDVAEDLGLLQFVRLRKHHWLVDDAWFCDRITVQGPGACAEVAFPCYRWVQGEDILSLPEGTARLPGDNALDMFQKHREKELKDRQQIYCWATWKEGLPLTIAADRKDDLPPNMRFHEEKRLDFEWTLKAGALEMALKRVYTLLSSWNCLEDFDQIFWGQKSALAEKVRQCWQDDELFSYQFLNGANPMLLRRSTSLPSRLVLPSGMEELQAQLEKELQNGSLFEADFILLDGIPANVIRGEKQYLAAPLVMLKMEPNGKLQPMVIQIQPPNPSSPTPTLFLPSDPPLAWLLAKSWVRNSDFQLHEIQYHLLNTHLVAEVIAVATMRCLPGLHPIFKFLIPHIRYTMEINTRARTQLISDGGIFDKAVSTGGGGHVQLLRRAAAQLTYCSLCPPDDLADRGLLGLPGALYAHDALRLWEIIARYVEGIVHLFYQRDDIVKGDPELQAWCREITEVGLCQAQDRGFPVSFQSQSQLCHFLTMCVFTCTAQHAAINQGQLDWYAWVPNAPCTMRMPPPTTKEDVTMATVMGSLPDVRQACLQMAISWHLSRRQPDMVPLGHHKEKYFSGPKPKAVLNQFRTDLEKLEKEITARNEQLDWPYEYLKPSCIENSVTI
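Purified human 12hLO at 150 nM in 25 mM Hepes, 0.01% Triton X-100, pH 7.0, preincubated 15 min at room temperature with compound. Reaction started with 40 uM arachidonic acid, 30 min at room temperature. Hydroperoxide measured by Fe-xylenol orange, 573/405 nm absorbance ratio.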
Large screens that a line does not name were inactive; ! = not confirmed by another sample. The call rests on the fitted dose curve; in most records, active means well fitted curve in the direction sought with a large enough effect; inconclusive means small, poorly fitted or top-dose-only effect, or another doubt; inactive means no such curve, though single readings can be large; an effect the other way counts as inactive or inconclusive.

CN(C)CCCN(C(=O)/C=C/c1cccs1)c1nc2ccc(F)cc2s1	G9a inh inconclusive, ALOX12 inh inconclusive (no result: BAZ2B block)
COc1ccc(N2CCN(C(=O)CNC(=O)c3ccc4ccccc4c3)CC2)cc1	none
CCCCC(CC(O)COCCC)c1n[nH]c(=S)n1-c1ccccc1 (configuration not stated)	JMJD2A Tudor inh 16µM
Cc1cc(C)n(-c2nnc(C)n2N)n1	G9a inh 50.1µM, JMJD2A Tudor inh inconclusive, ALOX12 inh inconclusive
Oc1[nH]c2ccccc2c1N=Nc1nc(Nc2ccccc2)nc(N2CCOCC2)n1	BAZ2B block inconclusive
CCc1ccc(-c2nc(CS(=O)CC(=O)NC3CCCCCC3)c(C)o2)cc1 (configuration not stated)	PLK1 PBD block 29.9µM (no result: G9a inh)
Cc1noc(C)c1-c1nc(CS(=O)(=O)c2ccccc2)no1	none
O=C(CC(=O)c1ccccc1O)c1ccc(F)cc1	BAZ2B block inconclusive
CCCCNC(=O)N1CCN(C(c2ccccc2)c2ccccc2)CC1	none (no result: ALOX12 inh)
COc1ccc(-n2c(SCC(=O)O)nc3sc4c(c3c2=O)CCCC4)cc1	G9a inh inconclusive
COc1ccc(C(=O)Nc2nncs2)cc1S(=O)(=O)N1CC(c2ccccc2)CC1=O (configuration not stated)	G9a inh 50µM
CSCC[C@H](NC(=O)N1CCn2c1nc1ccccc12)C(=O)NC1CC1	none
Cc1ccc(-c2ccc(/C=C/C(=O)c3ccccc3)o2)cc1Cl	ALOX12 inh 11µM (no result: PLK1 PBD block, G9a inh, BAZ2B block, JMJD2A Tudor inh, HP1b binding inh)
N#C/C(=C\c1ccc(N2CCOCC2)o1)c1ccccc1	G9a inh inconclusive, BAZ2B block 40µM, JMJD2A Tudor inh inconclusive, ALOX12 inh 20µM
CCCCCCCn1c(=N)n(CC(O)c2ccco2)c2ccccc21 (configuration not stated)	G9a inh 79µM
O=[N+]([O-])c1ccc(Nc2ccccc2)c2nonc12	G9a inh 45µM, BAZ2B block 40µM, JMJD2A Tudor inh 56µM, HP1b binding inh inconclusive
Fc1ccccc1OCCCCSc1ncccn1	PLK1 PBD block inconclusive
Cc1onc(-c2ccccc2Cl)c1C(=O)N1CC(C)OC(C)C1 (configuration not stated)	PLK1 PBD block 30µM, JMJD2A Tudor inh inconclusive
COc1cc(C2N(c3ccccc3)CCN2c2ccccc2)ccc1OC(C)=O	BAZ2B block inconclusive
O=C(O)CCc1ccc(-c2cccs2)n1NC(=O)c1ccc(Cl)cc1Cl	G9a inh 56µM, ALOX12 inh inconclusive
CCc1ccc(NC(=O)C(C)n2nnc3sc(-c4ccccc4)cc3c2=O)cc1 (configuration not stated)	G9a inh 3.5µM, ALOX12 inh inconclusive (no result: PLK1 PBD block)
C[S+](=O)([O-])c1ccc(-c2cc(-c3cccnc3)c3cncn3c2)cc1	none (no result: PLK1 PBD block, G9a inh, BAZ2B block, JMJD2A Tudor inh, HP1b binding inh)
CS(=O)(=O)/C(C#N)=C\c1cnc(S(=O)(=O)c2ccccc2)s1	G9a inh 1µM, BAZ2B block 50µM (no result: PLK1 PBD block, JMJD2A Tudor inh, HP1b binding inh, ALOX12 inh)
CCOC(=O)c1c(C)[nH]c(C)c1S(=O)(=O)NCC(=O)NCc1ccccc1C	none (no result: PLK1 PBD block)
CCN1CCN(c2ccc(S(=O)(=O)N3CCCCC3)cc2NC(=O)/C=C/c2ccc(OC)c(OC)c2)CC1	G9a inh 22.4µM, BAZ2B block inconclusive, ALOX12 inh inconclusive
O=C(COc1ccc(Br)cc1Cl)NCCCN1CCOCC1	ALOX12 inh inconclusive
Cc1ccc(S(=O)(=O)N2CCCCC2c2cccnc2)c(C)c1C (configuration not stated)	none
CS(=O)(=O)c1ccc2nc(NC(=O)C3CC(=O)N(c4ccccc4)C3)sc2c1 (configuration not stated)	PLK1 PBD block 30µM, G9a inh inconclusive, JMJD2A Tudor inh inconclusive
Cc1ccccc1CN1C(=O)CN(S(C)(=O)=O)CC1(C)C(=O)NC(C)C (configuration not stated)	none (no result: G9a inh, BAZ2B block, JMJD2A Tudor inh, HP1b binding inh)
COc1cccc(CNC(=O)[C@H](CCSC)NC(=O)N2CCn3c2nc2ccccc23)c1	G9a inh 50µM, BAZ2B block inconclusive
COc1ccc(C2/C(=C(\O)c3ccc(OC)c(Cl)c3)C(=O)C(=O)N2CCN(C)C)cc1 (configuration not stated)	G9a inh 79µM, ALOX12 inh inconclusive
Cc1cccc(-c2noc(CCC(=O)N3CCCC4(CCNCC4)CC3)n2)c1	none (no result: PLK1 PBD block, G9a inh, BAZ2B block, JMJD2A Tudor inh, HP1b binding inh)
Cc1oc(-c2ccccc2)nc1CC(=O)Nc1ccc(-c2ccccc2)cc1	none (no result: PLK1 PBD block, G9a inh, BAZ2B block, JMJD2A Tudor inh, HP1b binding inh)
COc1cc(CN2CCC(C(=O)N3CCN(c4ccccc4F)CC3)CC2)ccc1O	G9a inh 14.1µM, BAZ2B block 56.2µM, JMJD2A Tudor inh 2.51µM, HP1b binding inh inconclusive
